Results from ChEMBL document CHEMBL3988442, “University of Dundee, Small-Polar-MMV Screening Library” (2021).
For some assays here: Results with a measured potency or affinity are listed apart.

Tests used:
Parameters in all cases: scale not given: direction of the effect not stated beside the values
[1] = molecular target: Protein translocase subunit SecA (Escherichia coli (strain K12)) (UniProt P10408); assay: Assay to Identify E. coli SecA ATPase Inhibitors; assay type: functional; details: 30 µM
Sequence of Protein translocase subunit SecA (Escherichia coli (strain K12)) (P10408 whole entry): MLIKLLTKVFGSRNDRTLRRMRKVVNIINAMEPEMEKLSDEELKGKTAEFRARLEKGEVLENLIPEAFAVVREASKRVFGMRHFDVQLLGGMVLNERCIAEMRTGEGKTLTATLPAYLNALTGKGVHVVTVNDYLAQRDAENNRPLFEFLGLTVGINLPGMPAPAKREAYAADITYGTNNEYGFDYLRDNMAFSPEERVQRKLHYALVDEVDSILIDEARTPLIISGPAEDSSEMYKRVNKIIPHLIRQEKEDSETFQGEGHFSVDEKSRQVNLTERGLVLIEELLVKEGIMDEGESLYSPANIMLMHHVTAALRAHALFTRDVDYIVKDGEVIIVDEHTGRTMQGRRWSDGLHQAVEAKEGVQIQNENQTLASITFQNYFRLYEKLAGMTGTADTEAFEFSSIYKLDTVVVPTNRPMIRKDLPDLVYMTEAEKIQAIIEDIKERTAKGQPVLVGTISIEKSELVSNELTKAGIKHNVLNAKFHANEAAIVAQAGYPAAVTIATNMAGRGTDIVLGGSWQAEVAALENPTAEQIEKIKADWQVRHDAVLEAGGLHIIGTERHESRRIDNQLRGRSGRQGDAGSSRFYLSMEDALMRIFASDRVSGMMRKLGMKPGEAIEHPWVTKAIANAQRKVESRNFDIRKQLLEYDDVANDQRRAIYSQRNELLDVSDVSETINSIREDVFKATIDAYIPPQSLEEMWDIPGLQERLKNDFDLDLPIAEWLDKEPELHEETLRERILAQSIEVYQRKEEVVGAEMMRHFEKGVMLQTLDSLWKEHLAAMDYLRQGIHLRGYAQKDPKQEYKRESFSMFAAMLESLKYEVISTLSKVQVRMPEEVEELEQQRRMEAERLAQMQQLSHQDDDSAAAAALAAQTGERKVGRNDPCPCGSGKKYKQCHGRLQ

[2] = molecular target: T1, Ubiquitin-activating enzyme e1, putative (Leishmania donovani (strain BPK282A1)) (UniProt E9BSI1); assay: Leishmania donovani Ubiquitin Activating Enzyme (LdE1); assay type: functional; details: 30 µM
T1 sequence (whole entry): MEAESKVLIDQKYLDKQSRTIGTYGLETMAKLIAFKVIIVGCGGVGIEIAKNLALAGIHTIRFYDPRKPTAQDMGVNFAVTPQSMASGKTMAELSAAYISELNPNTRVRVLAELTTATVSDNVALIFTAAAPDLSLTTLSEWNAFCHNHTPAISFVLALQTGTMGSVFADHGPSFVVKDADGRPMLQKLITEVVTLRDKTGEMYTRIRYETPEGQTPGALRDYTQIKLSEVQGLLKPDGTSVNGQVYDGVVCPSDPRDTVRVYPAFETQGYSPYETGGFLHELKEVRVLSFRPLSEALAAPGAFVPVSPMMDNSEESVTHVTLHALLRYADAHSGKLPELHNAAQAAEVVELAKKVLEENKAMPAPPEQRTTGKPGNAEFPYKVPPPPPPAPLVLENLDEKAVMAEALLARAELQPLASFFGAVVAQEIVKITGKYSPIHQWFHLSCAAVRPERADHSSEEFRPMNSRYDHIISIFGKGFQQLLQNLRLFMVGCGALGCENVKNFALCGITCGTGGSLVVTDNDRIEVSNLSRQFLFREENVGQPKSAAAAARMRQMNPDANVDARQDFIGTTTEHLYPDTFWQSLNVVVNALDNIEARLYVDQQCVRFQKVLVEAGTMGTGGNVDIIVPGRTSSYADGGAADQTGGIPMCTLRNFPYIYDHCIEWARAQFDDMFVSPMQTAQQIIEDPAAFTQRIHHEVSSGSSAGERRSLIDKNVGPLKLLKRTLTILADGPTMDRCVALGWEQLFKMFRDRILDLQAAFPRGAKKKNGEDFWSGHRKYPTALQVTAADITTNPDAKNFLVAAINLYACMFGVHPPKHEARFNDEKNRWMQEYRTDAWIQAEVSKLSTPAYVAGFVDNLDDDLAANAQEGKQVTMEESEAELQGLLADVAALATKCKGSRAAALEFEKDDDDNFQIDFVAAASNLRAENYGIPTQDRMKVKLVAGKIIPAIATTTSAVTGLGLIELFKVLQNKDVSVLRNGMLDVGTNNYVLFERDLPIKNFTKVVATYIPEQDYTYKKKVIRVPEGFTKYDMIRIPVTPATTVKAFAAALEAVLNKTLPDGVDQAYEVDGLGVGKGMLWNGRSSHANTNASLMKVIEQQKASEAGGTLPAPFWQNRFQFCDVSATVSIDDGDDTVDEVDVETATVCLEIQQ

[3] = molecular target: AMP-activated protein kinase, AMPK (Homo sapiens) (UniProt P54646+O43741+P54619+Q9UGJ0+Q9Y478+Q13131+Q9UGI9); assay: AMP-dependent Kinase enzyme assay. An in vitro enzyme assay that detects ADP turnover that is directly proportional to AMPK activity. This uses naive AMPK that is activated during the assay with MK-8722; assay type: functional; details: 30 µM
[4] = molecular target: Sialic acid-binding Ig-like lectin 9 (Homo sapiens) (UniProt Q9Y336); assay: Hs-Siglec9 ALPHAscreen SOP 20170721; details: 10 µM
Sequence of Sialic acid-binding Ig-like lectin 9 (Homo sapiens) (Q9Y336 whole entry): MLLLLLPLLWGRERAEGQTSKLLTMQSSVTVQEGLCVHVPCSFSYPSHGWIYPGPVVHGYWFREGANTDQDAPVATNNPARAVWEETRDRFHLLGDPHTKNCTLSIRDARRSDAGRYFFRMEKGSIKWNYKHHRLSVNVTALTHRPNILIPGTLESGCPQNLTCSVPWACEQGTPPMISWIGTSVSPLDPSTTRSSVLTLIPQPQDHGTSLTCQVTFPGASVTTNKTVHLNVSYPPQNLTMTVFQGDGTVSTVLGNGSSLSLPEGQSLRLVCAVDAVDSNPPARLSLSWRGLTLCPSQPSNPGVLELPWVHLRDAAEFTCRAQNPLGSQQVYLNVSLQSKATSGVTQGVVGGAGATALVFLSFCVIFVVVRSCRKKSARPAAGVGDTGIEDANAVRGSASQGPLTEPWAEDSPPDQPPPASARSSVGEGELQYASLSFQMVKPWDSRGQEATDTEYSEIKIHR

Trypanosoma cruzi = assay: Trypanosoma cruzi phosphomannomutase and mannose-1-phosphate guanylyltransferase assay; assay type: functional; details: 10 µM
[5] = molecular target: T2, Arginase-2, mitochondrial (Homo sapiens) (UniProt P78540); assay: in vitro enzyme assay to detect the production of urea directly proportional to the activity of Arginase II; assay type: functional; details: 33.3 µM; note: in the data most compounds retested in dose-response had high values
T2 sequence (whole entry): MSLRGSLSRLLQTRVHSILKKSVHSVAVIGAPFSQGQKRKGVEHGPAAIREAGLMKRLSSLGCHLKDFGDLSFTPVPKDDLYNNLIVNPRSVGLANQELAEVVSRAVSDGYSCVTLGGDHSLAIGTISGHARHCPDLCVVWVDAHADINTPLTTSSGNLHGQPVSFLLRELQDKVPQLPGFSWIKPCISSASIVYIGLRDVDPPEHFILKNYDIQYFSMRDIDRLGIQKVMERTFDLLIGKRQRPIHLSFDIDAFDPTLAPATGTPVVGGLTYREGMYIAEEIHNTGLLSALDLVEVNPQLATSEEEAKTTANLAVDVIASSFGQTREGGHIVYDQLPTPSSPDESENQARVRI

[6] = molecular target: T3, Proteasome subunit beta (Trypanosoma cruzi) (UniProt O96673); assay: Trypanosoma cruzi proteasome chymotrypsin-like activity (TcProtChymo) assay.; note: in the data most compounds retested in dose-response had high values; assay type: functional; details: 9.37 µM
T3 sequence (whole entry): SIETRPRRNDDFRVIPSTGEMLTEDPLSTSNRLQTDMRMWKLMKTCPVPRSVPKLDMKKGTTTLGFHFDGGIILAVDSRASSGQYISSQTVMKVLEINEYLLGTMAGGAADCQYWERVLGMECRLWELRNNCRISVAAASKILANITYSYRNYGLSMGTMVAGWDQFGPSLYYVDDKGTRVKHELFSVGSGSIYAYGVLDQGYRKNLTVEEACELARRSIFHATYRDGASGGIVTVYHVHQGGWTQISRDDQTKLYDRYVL

Homo sapiens = organism: Homo sapiens; assay: To identify inhibition of the IFN signalling (Jak-Stat) pathway via expression of an eGFP reporter gene under the control of an IFN-stimulated response element (ISRE) containing MxA promoter.; assay type: functional; details: 30 µM
[7] = molecular target: T4, Tyrosyl-tRNA synthetase, putative (Trypanosoma cruzi (strain CL Brener)) (UniProt Q4DSP6); assay: Trypanosoma cruzi tyrosyl tRNA synthetase (TcYRS) _High Tyrosine SOP; assay type: functional; details: 30 µM; note: in the data most compounds retested in dose-response had high values
T4 sequence (whole entry): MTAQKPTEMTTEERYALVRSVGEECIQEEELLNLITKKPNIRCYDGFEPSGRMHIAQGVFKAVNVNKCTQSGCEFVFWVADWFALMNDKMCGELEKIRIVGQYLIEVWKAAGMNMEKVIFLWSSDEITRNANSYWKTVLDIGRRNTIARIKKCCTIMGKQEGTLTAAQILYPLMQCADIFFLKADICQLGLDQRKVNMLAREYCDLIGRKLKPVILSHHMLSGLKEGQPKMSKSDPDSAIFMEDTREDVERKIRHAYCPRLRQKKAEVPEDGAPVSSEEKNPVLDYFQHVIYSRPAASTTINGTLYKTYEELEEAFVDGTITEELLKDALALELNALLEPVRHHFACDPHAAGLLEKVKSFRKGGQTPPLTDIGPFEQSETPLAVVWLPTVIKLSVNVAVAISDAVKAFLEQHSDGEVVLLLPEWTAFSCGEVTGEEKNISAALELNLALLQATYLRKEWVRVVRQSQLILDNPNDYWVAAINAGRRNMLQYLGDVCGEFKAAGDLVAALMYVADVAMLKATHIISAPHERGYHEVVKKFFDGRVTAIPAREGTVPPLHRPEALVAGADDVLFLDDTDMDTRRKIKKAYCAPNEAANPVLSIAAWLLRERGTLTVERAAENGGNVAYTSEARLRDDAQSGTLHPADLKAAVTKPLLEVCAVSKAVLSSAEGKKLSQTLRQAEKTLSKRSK

[8] = molecular target: T4, Tyrosyl-tRNA synthetase, putative (Trypanosoma cruzi (strain CL Brener)); assay: Trypanosoma cruzi tyrosyl tRNA synthetase (TcYRS) SOP; assay type: functional; details: 30 µM
[9] = molecular target: Chromo domain-containing protein 1 (Saccharomyces cerevisiae (strain ATCC 204508 / S288c) (Baker's yeast)) (UniProt P32657); assay: ScCHD-1 Enzyme Inhibition Assay; assay type: functional; details: 30 µM; note: in the data most compounds retested in dose-response had high values
Sequence of Chromo domain-containing protein 1 (Saccharomyces cerevisiae (strain ATCC 204508 / S288c) (Baker's yeast)) (P32657 whole entry, the tested form may be a part): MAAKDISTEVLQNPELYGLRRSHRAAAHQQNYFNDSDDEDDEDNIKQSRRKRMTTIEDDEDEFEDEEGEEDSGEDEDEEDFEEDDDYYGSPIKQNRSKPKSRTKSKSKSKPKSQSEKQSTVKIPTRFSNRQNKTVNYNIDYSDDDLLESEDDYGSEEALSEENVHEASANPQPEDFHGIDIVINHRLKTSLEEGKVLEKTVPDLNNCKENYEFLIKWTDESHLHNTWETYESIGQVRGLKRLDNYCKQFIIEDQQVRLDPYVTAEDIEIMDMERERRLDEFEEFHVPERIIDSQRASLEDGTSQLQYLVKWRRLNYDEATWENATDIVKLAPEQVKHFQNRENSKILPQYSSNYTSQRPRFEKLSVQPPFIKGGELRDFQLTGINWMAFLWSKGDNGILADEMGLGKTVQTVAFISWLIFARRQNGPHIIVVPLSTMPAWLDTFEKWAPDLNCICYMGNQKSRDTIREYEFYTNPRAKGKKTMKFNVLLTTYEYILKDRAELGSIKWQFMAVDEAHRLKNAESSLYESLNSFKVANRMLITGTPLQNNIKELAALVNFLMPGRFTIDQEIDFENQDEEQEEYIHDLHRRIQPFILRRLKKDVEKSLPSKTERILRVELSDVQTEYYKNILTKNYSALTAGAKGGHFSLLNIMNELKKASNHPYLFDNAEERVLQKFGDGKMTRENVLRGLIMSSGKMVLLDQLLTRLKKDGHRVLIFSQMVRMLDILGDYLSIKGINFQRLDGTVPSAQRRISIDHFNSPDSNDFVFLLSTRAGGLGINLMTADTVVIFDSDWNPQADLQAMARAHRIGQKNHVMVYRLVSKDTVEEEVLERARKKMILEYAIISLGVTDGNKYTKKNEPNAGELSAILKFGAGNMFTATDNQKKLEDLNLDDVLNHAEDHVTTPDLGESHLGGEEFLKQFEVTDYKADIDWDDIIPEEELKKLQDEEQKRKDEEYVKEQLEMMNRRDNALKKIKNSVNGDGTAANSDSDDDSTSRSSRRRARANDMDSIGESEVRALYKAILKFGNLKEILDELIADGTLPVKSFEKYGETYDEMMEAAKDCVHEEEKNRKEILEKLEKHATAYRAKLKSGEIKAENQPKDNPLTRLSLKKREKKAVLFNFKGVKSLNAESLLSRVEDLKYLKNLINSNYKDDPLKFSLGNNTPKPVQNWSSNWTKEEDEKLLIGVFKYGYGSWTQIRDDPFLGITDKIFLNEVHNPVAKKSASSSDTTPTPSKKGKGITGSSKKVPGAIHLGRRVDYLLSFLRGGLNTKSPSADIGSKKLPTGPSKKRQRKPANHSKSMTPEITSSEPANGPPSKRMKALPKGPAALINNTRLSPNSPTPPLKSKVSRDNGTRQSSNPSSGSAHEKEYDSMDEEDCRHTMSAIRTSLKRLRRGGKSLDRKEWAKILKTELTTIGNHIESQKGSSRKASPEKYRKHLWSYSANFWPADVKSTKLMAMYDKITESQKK

SMILES	Percent Effect [1] [%]	Percent Effect [2] [%]	Percent Effect [3] [%]	Percent Effect [4] [%]	Percent Effect (Trypanosoma cruzi) [%]	Percent Effect [5] [%]	Percent Effect [6] [%]	Percent Effect (Homo sapiens) [%]	Percent Effect [7] [%]	Percent Effect [8] [%]	Percent Effect [9] [%]
COc1ccc(Br)c(C(=O)NCC2CCN(C(=O)c3ccoc3)CC2)c1	-6.69	5.48	7.36	-0.134	0.783	3.18	12.4	7.16	5.38	17.5	-6.16
CC(C)c1ncc2c(n1)CN(Cc1ccc(C(N)=O)cc1)CC2	-5.85	18.4	-25.7	-1.87	10.7	-2.68	11.5	11.1	12.2	19.5	-14.2
Cc1ccc(Nc2nccc(C3CCCN(CC(=O)N(C)C)C3)n2)nc1 (configuration not stated)	-5.52	5.33	-1.77	6.73	5.51	-6.76	13.8	-1.72	11.7	19.2	-2.77
O=C(O)c1cc(NS(=O)(=O)c2cccc(Cl)c2F)ccc1Cl	-7.65	2.6	4.08	1.53	-5.8	-2.13	5.57	23.4	-11.7	-12.2	-3.44
CC(C)CN1CCCn2nc(CNC(=O)CCN)cc2C1	-6.28	5.33	4.29	6.76	1.85	3.65	13.4	7.88	6.01	16.1	-5.7
Cc1noc([C@@H]2CCCN2C(=O)C2CCN(C(=O)C3CCC3)CC2)n1	-2.73	5.48	27.2	-1.91	-6.27	0.909	11.7	27.9	0	5	98.2
Cc1ccc(F)cc1NC(=O)NCC(C)N1CCOCC1 (configuration not stated)	-1.78	18.9	0.541	-0.431	0.391	1.25	9.55	14.3	11.9	18.3	3.74
Cc1nn(C)c2c(NCc3cccnc3)nc(C3CC3)nc12	-3.37	15.6	11.8	13.7	5.61	24.8	12.8	12.8	1.07	13.6	0.869
COc1cccc(C(=O)N2CCCCC2CNC(N)=O)c1 (configuration not stated)	-9.94	5.26	4.5	4.83	-4.58	-3.6	0.0846	1.79	3.45	6.17	0.323
Cc1csc(N2CCN(CC(=O)Nc3c(C)n[nH]c3C)CC2C)n1 (configuration not stated)	-1.64	21.6	-4.71	-7.72	-2.88	-3.51	15.4	5.89	3.96	13.4	-4.83
COc1ccc(F)cc1C(C)NC(=O)c1nnc(C)s1 (configuration not stated)	-4.77	-2.7	0.954	-9.5	-2.05	0.248	-4.89	-14.3	-3.23	-1.24	3.82
CN1CCOC(CNCc2coc(-c3cccs3)n2)C1 (configuration not stated)	-2.66	22.8	-18.2	-13.1	5.38	3.42	8.27	12.8	8.37	21.5	-14.2
Cc1nn(C)c(N(C)C)c1CNCC(O)COc1ccccc1 (configuration not stated)	-3.8	5.48	-12.3	0.598	4.11	2.27	17.4	-13.8	5.38	17.5	-1.71
Cn1ccc2ccnc(CC3CN(C(=O)C4CCC(F)(F)CC4)C3)c21	-2.7	6.76	5.92	5.61	-0.395	-0.696	9.05	1.45	6.45	14.3	-12.4
CN(Cc1ccco1)C[C@H]1OC[C@@H]2CCN(Cc3cccnc3)C[C@@H]21	-2.62	10.7	0.611	-1.35	0.772	-51.1	8.55	1.18	0	10	-2.25
Cc1ncccc1O[C@H]1CCN(C(=O)c2cccs2)CC[C@@H]1O	-1.97	-9.46	7.91	0.722	-2.17	-2.09	2.03	4.21	1.07	-1.3	-0.631
CN(C)C(CNC(=O)NCCc1cccc(O)c1)c1ccco1 (configuration not stated)	-1.55	5.41	0.167	22.4	3.81	6.7	13	-1.66	0	6.17	-9.98
CCn1ccnc1CN1CCN(CCOc2cccc(C#N)c2)CC1	-4.35	21.1	-6.98	-4.93	5.64	-0.383	11.9	4.93	8.33	19.5	-13
Cc1cccc(C)c1OCCC(=O)N1CCC(c2nncn2C)CC1	-6.09	23.4	3.3	8.75	6.74	-2.49	6.76	4.85	6.8	21.9	-8.79
CCc1n[nH]c(C2CN(C(=O)c3ccsc3)CCO2)n1 (configuration not stated)	-3.58	0	6.15	8.54	-0.686	4.84	6.39	4.84	-2.86	-2.35	-13.8
CC(C)c1nc(C2CCCN(C(=O)c3ccc4nccn4c3)C2)no1 (configuration not stated)	-2.08	10.4	2.88	12.4	-1.47	1.47	3.15	-11.3	1.91	7.06	-11.9
OC1CCCN(Cc2c(-c3ccco3)[nH]c3ncccc23)C1 (configuration not stated)	-4.22	25.7	-13.3	19	2.17	-1.16	11.1	20.3	6.45	19.5	-18.1
